Vaccinia mCherry: qHTS for Stage-Specific Inhibitors of Vaccinia Orthopoxvirus: mCherry Reporter Primary qHTS; actives 0.63% (n = 310,000); Vaccinia virus mCherry reporter infection, fluorescence; Potency, µM (doses to about 36.5 µM), hits mostly inhibitors; calls by dose curve; tested in A549 cells; further: nearly all actives have a fitted effect of over 35% in size
Lassa entry inh: qHTS for Inhibitors of binding or entry into cells for Lassa Virus | Lassa virus pseudotype entry inhibition, cell reporter | Potency, µM (titrated, usually from 37.9 µM), hits mostly inhibitors | actives 1.2% (n = 300,000) | AID 540256, 2011; calls by dose curve; tested in HEK293 cells; further: nearly all actives have a fitted effect of over 50% in size
Vaccinia Venus: qHTS for Stage-Specific Inhibitors of Vaccinia Orthopoxvirus: Venus Reporter Primary qHTS | actives 0.46% (n = 330,000) | Potency, µM (series often up to 36.5 µM), most hits filed as inhibitors | AID 720580, 2013 | Vaccinia virus Venus reporter expression, fluorescence; calls by dose curve; tested in A549 cells; further: nearly all actives have a fitted effect of over 30% in size
Marburg entry inh: qHTS for inhibitors of binding or entry into cells for Marburg Virus. Marburg virus pseudotyped entry inhibition, cell reporter. Potency, µM (series often up to 37.8 µM), actives largely listed as inhibitors. actives 1.8% (n = 300,000). AID 540276, 2011; calls by dose curve; tested in HEK293 cells
HCMV inh: qHTS Assay for inhibitors of the human cytomegalovirus (HCMV). HFF cells, HCMV-luciferase reporter, 72 h; stronger effect = lower value. activity change, negative = inhibition, % at 57.5 µM. actives 4.5% (n = 410,000). AID 1259415, 2018; in the data active means activity change below about -60%; inconclusive means no clear call, values can overlap the other calls; inactive means above about -39%
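Cell-based, HFFs, 1000 cells/well, 16 h 37C; cpds in DMSO + HCMV-luc, MOI 1 PFU/cell; 72 h 37C; OneGlo luminescence after 5 min RT; norm. to buffer vs Salinomycin 10uM.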
FMDV antiviral: High Throughput Screening for Foot and Mouth Disease Virus Antivirals | FMDV antiviral cell-based qHTS | Potency, µM (highest dose often 57.9 µM), usual class: inhibitors | actives 1.2% (n = 410,000) | AID 1159524, 2015; calls by dose curve; tested in HEK293T cells; further: read-out not given here; nearly all actives have a fitted effect of over 45% in size
Numbers stand for hits; – = inactive; ? = inconclusive; · = no result given; + = active, no number; ! = a repeat was not active; [ ] = dose if it differs, or a comment. The list is not random: actives were taken first. Their share in the collection is about 6.5%.

SMILES | Vaccinia mCherry | Lassa entry inh | Vaccinia Venus | Marburg entry inh | HCMV inh | FMDV antiviral
CC1(C)C[C@H]2C3=CCC4[C@@]5(C)CC[C@H](O)[C@@](C)(CO)C5CC[C@@]4(C)[C@]3(C)C[C@@H](O)[C@@]2(CO)[C@@H](O)[C@@H]1O (stereo partly specified) | – | · | – | · | -73 | –
CCCCCCCOC(=O)C[N+](C)(C)CCOC1CC2CCC1(C)C2(C)C (stereo unspecified) | – | ? | ? | 11µM | -73 | 35µM
COC(=O)C1=C(c2ccc(F)cc2OCc2ccccc2)C[C@@H]2CC[C@H]1N2C(=O)NCc1ccc(C)cc1 | – | · | ? | · | -67 | –
CC(C)CON=C1C[C@@H](O)[C@@H](O)[C@@H]2[C@H]3C(=O)N(C4CCCCC4)C(=O)[C@@H]3CC[C@H]12 | · | ? | · | – | · | ·
Cc1cccc(-n2nnnc2S(C)(=O)=O)c1 | – | ? | – | · | -108 | 25µM
CC(=O)NC1=NN(C(C)=O)C(C)(c2ccc(C)o2)S1 (stereo unspecified) | – | – | – | – | – | –
Cc1nc2cccnc2n1-c1cccc(C(=O)NCc2cccc(Cl)c2)c1 | – | – | ? | · | + | ?
CCOc1ccc(NC(=O)CCCc2cc(-c3ccc(OCC)cc3)on2)cc1 | – | ? | – | – | – | –
Cc1ccc(Cl)cc1N1CCN(c2ncnc3c2nc2n3CCCC2)CC1 | – | ? | ? | · | – | 28µM
COc1ccc(CCNCC(O)Cn2c3ccccc3c3ccccc32)cc1OC (stereo unspecified) | · | · | · | · | -64 | –
CC1CCCN(c2ncnc3c2cnn3-c2ccccc2)C1 (stereo unspecified) | – | · | – | · | ? | –
CCCOc1ccc(C(F)(F)F)cc1NS(=O)(=O)c1ccc(Cl)nc1 | 11.2µM | – | ? | – | – | –
COc1ccc(CCn2c3c(c(=O)[nH]c2=S)CN(CC(C)C)CN3)cc1OC | – | · | – | · | · | ·
COc1cccc(CN2CCN(S(=O)(=O)c3ccc(NC(C)=O)cc3)CC2)c1OC | – | · | – | – | – | –
O=C(C[n+]1ccc(Cl)c2ccc(Cl)cc21)c1ccc(F)cc1 | – | · | – | · | · | ·
Cc1cc(OC(C)C(=O)N2CCC(c3nc4ccccc4o3)CC2)ccc1Cl (stereo unspecified) | – | – | – | – | – | –
CC(=O)c1ccc(C(=O)Nc2sc3c(c2C(N)=O)CCN(Cc2ccccc2)C3)cc1 | · | · | · | · | -74 | ·
CC(=O)Oc1c(I)cc(I)cc1C(=O)Nc1ccc(Cl)cc1 | 10µM | 13µM | ? | ? | -99 | ?
CCc1cccc(NC(=O)CCC(=O)N2CCSc3ccccc32)c1 | – | – | – | · | -66.4! | –
CC(C)CO/N=C1\C[C@@H](O)[C@@H](O)[C@@H]2[C@@H]3C(=O)N(c4ccc(F)cc4F)C(=O)[C@@H]3CC[C@@H]12 | · | · | · | – | · | ·
C=CCn1c(O)c(N=NC(=S)Nc2ccc(OC)cc2)c2ccccc21 | – | ? | – | ? | -72 | –
Cc1nn(-c2ccccc2)c2c1C(O)CC(C)(C)C2 (stereo unspecified) | · | · | · | · | – | –
Cc1cc(-c2ccnc(-n3ncc(C(=O)N(C)CC(O)c4ccccc4)c3C)n2)c(C)s1 (stereo unspecified) | – | · | – | · | · | –
COc1cc(CCCN2C(=S)NC[C@@H]2c2ccccc2)cc(OC)c1OC | – | · | – | · | -99 | –
CCCOC(=O)c1ccc(NC(=O)c2ccccc2OC)cc1 | – | – | – | – | – | –
SMILES | Vaccinia mCherry | Lassa entry inh | Vaccinia Venus | Marburg entry inh | HCMV inh | FMDV antiviral
COC(=O)[C@H](CC(C)C)N(Cc1ccccc1)S(=O)(=O)N(Cc1ccc(OC)cc1)[C@@H](CC(C)C)C(=O)OC | – | · | – | · | -66 | ?
Cc1cccnc1Nc1nc(-c2ccccc2)cs1 | · | · | · | · | – | –
COc1cc(NC(=O)Cc2ccccc2)ccc1NC(=O)c1ccco1 | · | – | · | – | – | –
Cc1ccc(-c2nnc3ccccc3c2C(=O)Nc2ccc(C)c(F)c2)cc1 | – | – | – | · | – | –
CC(=O)c1ccc(N2CCN(S(=O)(=O)c3ccc4c5c3CC(=O)N5CC(C)S4)CC2)cc1 (stereo unspecified) | · | · | · | · | · | 14µM
CCN(Cc1ccccc1)C(=O)CCNS(=O)(=O)c1ccc2c(c1)CC(C)N2C(C)=O (stereo unspecified) | – | – | – | · | -72! | –
COc1ccc(-n2c(O)c(/C=C3\C=Nc4ccc(Br)cc43)c(=O)[nH]c2=O)cc1 | – | – | – | – | – | 16µM
COC(=O)N/N=C/c1ccc([N+](=O)[O-])o1 | · | – | · | – | – | –
O=C(COc1cccnc1[N+](=O)[O-])N1CCC(Cc2ccccc2)CC1 | – | – | – | ? | -76 | –
Cc1cccc(N2CCN(C(=O)C(NS(=O)(=O)c3cccs3)c3ccccc3)CC2)c1C (stereo unspecified) | ? | 2.6µM | – | – | – | –
COc1ccc(-c2nnc(NC(=O)c3ccc([N+](=O)[O-])o3)o2)c(OC)c1 | ? | – | ? | – | -94 | –
Cc1cc(F)ccc1O[C@H]1C=C[C@@H](c2ccc3c(c2)OCO3)O[C@H]1CO | · | · | · | – | · | ·
CC(C)C[C@H](NC(=O)c1nc[nH]c1C(=O)NC(c1ccccc1)c1ccccc1)C(=O)OC(C)(C)C | ? | · | ? | · | -63 | –
CN(C)S(=O)(=O)c1ccc(C(=O)OCc2nnc(-c3ccccc3)o2)cc1 | – | – | – | – | – | –
Cc1ccc(CO)cc1Nc1ncnc2onc(-c3ccc(F)cc3)c12 | – | ? | – | – | – | –
COc1ccc(OCC(=O)Nc2ncc3c(n2)CC(C)(C)CC3=O)cc1 | · | – | · | – | – | –
O=C(Nc1cccc(NC(=O)c2ccco2)c1)c1cccc(Br)c1 | – | ? | – | – | -90 | –
CC(=O)NC1=NN(C(C)=O)C(C)(c2ccco2)S1 (stereo unspecified) | ? | – | – | 3.2µM | – | –
COC(=O)c1ccccc1NC(=O)CSc1nncn1C | – | – | – | – | – | –
O=[N+]([O-])c1ccc(NC(c2ccccc2)c2ccc3cccnc3c2O)cc1 (stereo unspecified) | ? | ? | ? | 1.4µM | -97 | –
COCCN1C(=O)c2[nH]nc(-c3ccccc3O)c2C1c1ccc(OC)cc1 (stereo unspecified) | – | ? | – | – | – | –
CCOC(=O)CCCCCC(=O)Nc1ccc2c(c1)C(=O)N([C@H](C)CO)C[C@@H](C)[C@@H](CN(C)S(=O)(=O)c1ccc(C)cc1)OCCCC[C@H](C)O2 | · | · | · | · | – | ·
CC(/C=N/NC(=O)c1ccccc1F)c1ccccc1 (stereo unspecified) | · | · | · | · | – | –
CCOC(=O)c1[nH]c2ccc(OCC)cc2c1NC(=O)CN1CCN(c2ccccc2)CC1 | · | – | – | – | – | ?
O=C(CSc1nnc(-c2ccncc2)n1Cc1ccco1)Nc1nc(-c2ccccc2)cs1 | – | – | – | ? | – | 18µM
O=C(Cn1c2ccc(F)cc2c2nc3n(c(=O)c21)CCS3)Nc1ccc(Cl)cc1F | – | – | – | ? | ? | ?

Bioassay records: PubChem, National Center for Advancing Translational Sciences (NCATS)
